Screening results from PubChem.
Most compounds without a hit are left out; they make up all but 1.8% or so of the library.
SUMO Mot1 rescue: yeast Mot1-301 growth rescue at high temperature, primary screen, SUMOylation pathway inhibitor project, S. cerevisiae, ATP luminescence, 38.5C | S. cerevisiae Mot1-301 growth rescue; percent above DMSO median, 100 means doubled | growth rescue, % at 18.8 µM | 1% of 320,000 active;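 active = every valid replicate shows activation above 250% relative to neutral control wells; inactive = the rest, any valid replicate at or below 250%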;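 note: OY570 slx delta 5 strain wells were the positive control but not used for scaling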
Bfl-1 A1 inh: caspase 3/7 activation in MEF A1-2A-BIM cells, primary screen, A1 inhibitor project, cell-based, luminescence, HTS; 0.066% of 330,000 active; Caspase-Glo 3/7 luminescence, 3 h; percent of clofoctol response, vehicle zero; caspase activation, % (no concentration beside the values);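 active = over half of replicate activation scores above 10%, or exactly half above 10 with the replicate mean above 10; inconclusive = replicate mean below 10 yet half the replicates above 10; inactive = over half of replicates below 10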
ARNT TACC3 PPI: disruptors of ARNT/TACC3 protein interaction, primary screen, biochemical, AlphaScreen, single concentration. Transforming acidic coiled-coil-containing protein 3 (Homo sapiens), Q9Y6A5. AlphaScreen His-ARNT PAS-B/GST-TACC3 binding, luminescence; TACC3 fragment carries E629A point mutation. inhibition, % at 9.99 µM. 0.66% of 390,000 active. AID 623870, 2012;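 active = mean inhibition of replicates at least 50% and at least half of replicates each reaching 50%; inconclusive = half or more replicates reach 50% but mean below 50%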;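 note: 0% = complete ARNT plus TACC3 wells and 100% = ARNT alone without TACC3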
aDG glyco act: activators of alpha-DG glycosylation, primary screen, uHTS, Pro5-aDG cells, AlphaScreen | alpha-DG glycosylation AlphaScreen (IIH6); 0% Pro5, 100% B10-LARGE cell signal | activation, % at 10 µM | 0.22% of 360,000 active;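 active = activation of at least 8% versus controls, or a plate z-score of at least 8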;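 note: Pro5 are CHO cells carrying HIG-tagged alpha-DG that lacks glycosylation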
AI-2 QS modul: Vibrio harveyi AI-2 quorum sensing modulators, primary screen, JMH597 strain, luminescence/OD600 ratio | Vibrio harveyi JMH597 AI-2 luminescence/OD600 ratio, 9 h; stronger effect = lower value; strain lacks LuxN and CqsS sensors; 0 = neutral-control median | activity change, % at 7.5 µM | 0.4% of 300,000 active; in the data active = activity change below about -75%, passing the limit was not always enough; inconclusive = no clear call, values can overlap the other calls;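 note: luminescence divided by OD600 gain over 9 h not by final OD600 alone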
* = called active by the depositor; u = inconclusive; x = no result given; ! = a repeat was not active.

SMILES	SUMO Mot1 rescue	Bfl-1 A1 inh	ARNT TACC3 PPI	aDG glyco act	AI-2 QS modul
NC1=CC(=O)C(=O)c2ccccc21	x	x	18.1*	0.4	x
Nc1nnc(CC(=O)N/N=C\c2cc([N+](=O)[O-])ccc2O)s1	x	0.9	64.9*	0.1	29.8
O=C(Nc1ccc(Nc2ccccc2)cc1)c1ccc(F)cc1	149.6	-2.6	17.8	0.2	-88.0*
COc1ccc(/C=N/Nc2nnc(C)n2N)cc1OC	-14.4	0.5	54.3*	0.3	21.1
O=C1COc2ccc(-c3csc(=Nc4ccc(OC(F)F)cc4)n3CC3CCCO3)cc2N1 (stereo unspecified)	172.5	0.2	-7.8	-0.1	14.3
O=C(NC(NC(=O)c1ccccc1)c1cccc([N+](=O)[O-])c1)c1ccccc1	-4.8	0.7	-8.0	0.1	-2.4
C/C(=N/NC(=O)c1cccs1)c1c(C)[nH]n(-c2nc3ccccc3s2)c1=O	-33.6	-6.1	47.0*	1.5	11.4
COc1cccc(-c2cc(=O)[nH][nH]2)c1	1.6	0.4	2.3	-0.2	13.6
O=C(C1CCCN(C2CC(=O)N(c3ccc(Cl)cc3)C2=O)C1)N1CCCC1 (stereo unspecified)	266.5*	0.9	-8.1	0.0	72.0
CCS(=O)(=O)N1Cc2ccccc2CC1C(=O)Nc1ccccc1OC (stereo unspecified)	-15.3	-0.8	2.4	0.0	11.8
O=C(OCc1ccccc1)N1CCC2CC1c1cc(N3CCNCC3)ccc12 (stereo unspecified)	x	x	x	0.7	x
COc1ccc(C2=CC(=O)CC(c3ccc(OC)cc3)C2)cc1 (stereo unspecified)	673.2*	-0.5	2.4	-0.3	13.8
COc1ccc(OC)c(NC(=O)CSc2nn3c(=O)c(C)nnc3s2)c1	-11.3	-0.1	69.0*	0.0	30.1
CN(C)S(=O)(=O)c1cccc(COC(=O)c2ccc(Cl)cc2O)c1	185.3	0.4	4.2	0.6	4.6
O=C(O)[C@H]1CCCC[C@H]1C(=O)Nc1ccc(S(=O)(=O)N2CCCCC2)cc1	7.8	0.1	-5.2	-0.1	8.0
O=C(NCCCn1ccnc1)/C(=C\c1ccco1)NC(=O)c1ccco1	7.8	1.7	57.4*	0.0	-6.0
COc1ccc(OC)c(S(=O)(=O)NCc2nc3nc(C)cc(C)n3n2)c1	3.6	0.8	-6.5	0.0	-16.6
CC(C)NC(=S)Nc1c(N)[nH]c(=O)[nH]c1=O	342.5*	0.5	-5.2	0.0	10.9
O=C(Cn1cnc2ccccc2c1=O)Nc1ccc2c(c1)OCCO2	5.1	-2.8	-2.6	-0.1	-68.6
COc1ccc(CCNC(=O)c2cc3c(=O)n4ccccc4nc3n(CCCN3CCOCC3)c2=N)cc1	6.3	-0.4	3.7	0.9	15.6
O=C(Nc1nnc(C2=COCCO2)o1)c1ccc(Cl)cc1	-1.5	-1.0	52.5*	-0.1	-59.3
Nc1cccc2c1C(=O)N(Cc1cccc(Cl)c1)C2=O	-24.5	0.4	-23.6	0.2	6.7
Cc1[nH]n(-c2ccccc2)c(=O)c1C=NCc1ccncc1	0.7	-0.1	19.6*	-0.1	9.7
CC1CCN(C(=O)COc2ccc(Nc3ccccc3)cc2)CC1	x	-0.2	2.0	-0.2	12.3
Cc1n[nH]c(=S)n(NC(=O)/C=C/C(=O)Nn2c(=S)[nH]nc(C)c2=O)c1=O	x	x	65.6*	-0.3	34.1
SMILES	SUMO Mot1 rescue	Bfl-1 A1 inh	ARNT TACC3 PPI	aDG glyco act	AI-2 QS modul
COc1ccc(NC(=O)C2=NN(C3CCS(=O)(=O)C3)C(=O)CC2)cn1 (stereo unspecified)	6.1	0.1	2.6	0.2	1.5
CCC(C)N(C(=O)COc1ccc(NC(C)=O)cc1)C1CCS(=O)(=O)C1 (stereo unspecified)	-34.0	-0.9	-3.2	0.5	15.0
Cc1[nH]n(-c2ccc(Br)cc2)c(=O)c1/C=N/NC(=O)c1ccccc1	-2.7	-8.8	27.4	0.4	15.8
COc1ccc(S(=O)(=O)Nc2cccc3c2O[C@@H](CN(C)C)[C@H](C)CN([C@@H](C)CO)C3=O)cc1	x	x	-13.4	x	x
O=C(CN1C(=O)NC2NC(=O)NC21)N/N=C/c1ccccc1O (stereo unspecified)	3.9	-0.3	66.0*	-0.4	25.2
CCOc1ccc(CCNC(=O)CSc2n[nH]c(N)n2)cc1OCC	356.9*	2.1	1.6	-0.1	20.4
O=C(Nc1nnc(C2=COCCO2)o1)c1ccc(F)cc1	178.0	-0.9	49.7*	-0.1	29.3
CCc1nc2ccc(C(=O)NC3CCN(Cc4ccccc4)CC3)cn2c1N(C)Cc1cccs1	x	x	x	1.5	x
C[n+]1c2cc(N)ccc2cc2ccc(N)cc21	x	x	27.6*!	0.2	x
CC1CCN(C(=O)c2cc(-c3ccc(Cl)c(Cl)c3)on2)CC1	2.3	-2.2	-1.3	0.1	-79.8*
CN(CC(=O)NCCCn1ccnc1)S(=O)(=O)c1ccc(Cl)cc1	-6.4	0.4	8.6	0.3	x
COc1ccc(C(=O)N[C@H](C(=O)Nc2ccc(S(=O)(=O)N3CCOCC3)cc2)C(C)C)cc1	338.9*	0.9	18.2	-0.1	16.5
CC1=CC(C)(C)N2C(=O)C3(C(C#N)=C(N)OC4=C3C(=O)CC(C)(C)C4)c3cc(C)cc1c32 (stereo unspecified)	-14.4	0.0	-2.3	0.5	7.6
O=C(Cc1ccc(Br)cc1)NC1CCN(Cc2ccccc2)CC1	282.5*	-0.2	2.5	0.4	10.6
Cc1nnc2sc(SCC(=O)Nc3ccc(Br)cc3)nn2c1=O	3.0	0.6	73.7*	0.9	12.2
O=C(CSC1=NC(=O)C(Cc2ccccc2)C(=O)N1)Nc1ncc(Br)cc1Br (stereo unspecified)	327.2*	-1.3	4.6	0.1	0.4
S=c1[nH]c2cc(Cl)ccc2s1	28.1	-2.0	36.0	-0.3	-78.3*
CCOc1ccc(-c2cc(C(=O)NCC3CCCO3)c3ccccc3n2)cc1 (stereo unspecified)	351.5*	1.0	-13.7	1.3	-4.2
COc1cc2c(cc1OC)-c1cc(NC3CCCCC3)nc(=O)n1CC2	90.3	0.9	46.2*	-0.3	20.9
Cn1cnc(S(=O)(=O)N[C@@H]2CC[C@@H](CC(=O)NCC3CC3)O[C@H]2CO)c1	x	x	-21.6	x	x
N#C/C(=C1/CCCCCN1)c1nc2ccccc2[nH]1	-8.5	-0.3	-0.7	-0.1	31.7
CCS(=O)(=O)c1ccc2oc(Nc3ccc(OC)cc3)nc2c1	7.3	-0.9	-5.5	0.0	13.5
CCOc1ccc(C(=O)Nc2ccc3c(c2)C(=O)NC3=O)cc1	24.0	0.0	-2.9	0.0	22.5
O=C(NCc1ccc(F)cc1)C1CCN(S(=O)(=O)c2cccnc2)CC1	-21.6	-0.5	-1.9	-0.3	-27.9
CNC(=O)Cn1nc(C)c2ccccc2c1=O	-9.5	0.3	-7.7	-0.2	3.5
